CYP2C9 inhib – inhibitors of human CYP2C9; CYP2C9 Supersomes, luciferin-H conversion, luminescence; P11712; 96,000 tested, 20% active; inhibition, % at 5 µM; AID 777;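 active = blocking of liver enzyme CYP2C9 beyond about 50% at 5 µM, limit read from the data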
CYP2C19 inhib – blocks human cytochrome P450 2C19. CYP2C19 Supersomes, luciferin-H EGE luminescence, 30 min. inhibition, % at 5 µM. 96,000 tested, 21% active. AID 778;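 active = CYP2C19 inhibition above a set limit at 5 µM in the primary screen, cut at about 50% in these data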;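 note: plate controls were negative control wells for no effect and 2.5 mM tranylcypromine positive control for full effect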
Target sequence (P33261 whole entry, looked up): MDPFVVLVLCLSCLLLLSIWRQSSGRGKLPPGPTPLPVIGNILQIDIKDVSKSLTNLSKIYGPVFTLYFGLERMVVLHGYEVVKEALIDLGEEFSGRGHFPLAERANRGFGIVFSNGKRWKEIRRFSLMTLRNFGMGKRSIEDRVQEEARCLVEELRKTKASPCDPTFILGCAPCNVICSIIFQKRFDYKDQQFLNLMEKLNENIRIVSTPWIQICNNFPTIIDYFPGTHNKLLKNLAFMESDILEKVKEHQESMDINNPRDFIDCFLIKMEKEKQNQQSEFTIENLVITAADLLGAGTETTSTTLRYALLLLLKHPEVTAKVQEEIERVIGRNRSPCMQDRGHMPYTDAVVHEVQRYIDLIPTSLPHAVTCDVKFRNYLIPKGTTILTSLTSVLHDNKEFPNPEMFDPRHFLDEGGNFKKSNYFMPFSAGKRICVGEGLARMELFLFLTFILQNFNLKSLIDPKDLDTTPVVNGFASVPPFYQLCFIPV
CYP2C9 act – increases human cytochrome P450 2C9 activity. P11712. recombinant CYP2C9, luciferin-H conversion, luminescence; active compounds read high; factor 1 = untreated enzyme, 0 = blocked. activation factor at 5 µM. 96,000 tested, 1.4% active;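 active = activation factor of 2 or more for CYP2C9 at a 5 µM dose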;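 note: 0 = sulfaphenazole-blocked wells and 1 = vehicle-only wells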
CYP2C19 act – increases human CYP2C19 enzyme activity | recombinant CYP2C19, luciferin-H EGE luminescence; active compounds read high; 0 = fully inhibited enzyme, 1 = untreated enzyme | activation factor at 5 µM | 96,000 tested, under 10 active | AID 1025;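 active = activation factor of at least 2 at 5 µM in the primary screen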;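 note: 0 = wells with 2.5 mM tranylcypromine and 1 = vehicle-only wells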
Numbers without * were called inactive. Compounds with a hit are over-represented: about 31% of the library has one in this group of screens.

SMILES	CYP2C9 inhib	CYP2C19 inhib	CYP2C9 act	CYP2C19 act
COc1ccc(C2C(C#N)=C(N)OC3=C2C(=O)CC(C)(C)C3)c([N+](=O)[O-])c1OC (stereo not drawn)	70.9*	20.6	0.3	0.8
O=C(COC(=O)c1ccccc1)c1ccc(Br)cc1	12.9	56.5*	0.9	0.4
Cc1ccc(Cn2ccc(=O)c(OCc3ccccc3)c2C)cc1	27.5	43.5	0.7	0.6
COc1ccccc1C1CN=NC12CCCc1ccccc1C2=O (stereo not drawn)	51.2*	71.4*	0.5	0.3
CCOC(=O)C1=C(SCC(=O)Nc2ccccc2)NC(=O)C(C#N)C12CCCCC2 (stereo not drawn)	84.8*	92.7*	0.2	0.1
CC(=O)c1c(C)[nH]c(C(=O)Nc2cccnc2)c1C	52.2*	10.2	0.5	0.9
O=c1c2cnn(-c3ccccc3)c2ncn1Cc1ccccn1	16.0	42.4	0.8	0.6
COc1ccccc1N1CCN(C/C(O)=C(\C#N)c2nc(-c3ccccc3)cs2)CC1	45.7	18.7	0.5	0.8
c1ccc(Cn2nnc3c(Nc4ccc5c(c4)OCO5)nc(C4CC4)nc32)cc1	36.3	7.4	0.6	0.9
CC(C)C(=O)Nc1cccc(C(=O)OCC(=O)c2ccc(Cl)cc2Cl)c1	-163.3	7.8	2.6*	0.9
CCCCC(=O)Nc1ccc2oc(-c3ccncc3)nc2c1	63.3*	57.7*	0.4	0.4
Cc1ccccc1OCc1nc(-c2ccccc2)no1	-8.2	-1.3	1.1	1
CCOc1ccc2nc(NC(=O)CSc3ccc(Cl)cc3)sc2c1	63.4*	6.4	0.4	0.9
Cc1cc(C)n2nc(S(=O)(=O)NC3CCCCC3)nc2n1	-4.7	24.1	1	0.8
O=C(NC(NC(=S)Nc1cc(Cl)ccc1Cl)C(Cl)(Cl)Cl)c1ccco1 (stereo not drawn)	96.7*	80.7*	0	0.2
CN(C)S(=O)(=O)c1ccc2c(c1)C(CC(=O)O)NC2=O (stereo not drawn)	15.6	7.8	0.8	0.9
Cc1ccc(N)c(C(O)(C(F)(F)F)C(F)(F)F)c1	58.1*	82.2*	0.4	0.2
COCCOC(=O)C(C#N)c1nc2ccccc2nc1N1CCCC1 (stereo not drawn)	79.4*	84.8*	0.2	0.2
CS(=O)(=O)Nc1ccc(Cc2ccc(NS(C)(=O)=O)cc2)cc1	51.8*	26.2	0.5	0.7
Nc1ccccc1Oc1ncc(C(F)(F)F)cc1Cl	-19.5	71.6*	1.2	0.3
c1ccc(C2Nc3ccccc3-c3nc4ccccc4n32)cc1 (stereo not drawn)	71.1*	46.7	0.3	0.5
CSc1ccc(C(=S)N2CCN(CCO)CC2)cc1	-5.6	39.1	1.1	0.6
COc1ccccc1CNC(=O)C1CCCN1S(=O)(=O)c1cccc2cccnc12 (stereo not drawn)	10.8	82.7*	0.9	0.2
C=CCSc1nc(=O)n2cccc(C)c2n1	8.6	28.1	0.9	0.7
Cc1onc(-c2ccccc2)c1C(=O)Nc1nnc(N(C)Cc2ccccc2)s1	41.9	22.0	0.6	0.8
SMILES	CYP2C9 inhib	CYP2C19 inhib	CYP2C9 act	CYP2C19 act
CCC(C)N(C(=O)COC(=O)Cc1n[nH]c(=O)c2ccccc12)C1CCS(=O)(=O)C1 (stereo not drawn)	7.1	-3.4	0.9	1
CCOC(=O)C1=NNC(C(=O)c2ccc(OC)cc2)C1c1ccccc1 (stereo not drawn)	52.2*	37.7	0.5	0.6
CC(C(=O)Nc1ccc(Cl)cc1)c1ncc(C(F)(F)F)cc1Cl (stereo not drawn)	39.2	93.6*	0.6	0.1
COc1ccccc1-c1cc(C(=O)Nc2ccccc2SC)no1	-49.9	-12.2	1.5	1.1
CCCn1c(CC)nc([N+](=O)[O-])c1Sc1ccc(F)cc1	-3.3	38.6	1	0.6
CC1(C)Cc2c(C#N)c(N)sc(=S)c2CO1	67.6*	17.0	0.3	0.8
CSc1cc(-c2ccc(Cl)cc2)c(C(=O)NC(C)C)s1	26.0	69.2*	0.7	0.3
c1ccc(CCn2nnnc2C(c2cccs2)N2CCOCC2)cc1 (stereo not drawn)	-4.7	27.3	1	0.7
Cc1ccc(S(=O)(=O)N2CCN(C(=O)COc3ccc(NC(=O)c4ccco4)cc3)CC2)cc1	-0.8	13.1	1	0.9
O=C(CCC(=O)c1cccs1)OCC(=O)N1CCN(S(=O)(=O)c2ccccc2)CC1	12.6	1.2	0.9	1
O=C(c1cc(-c2ccncc2)nc2ccccc12)N1CCN(S(=O)(=O)/C=C/c2ccccc2)CC1	80.4*	58.2*	0.2	0.4
O=S(=O)(Cc1ccccc1)N1CCN(C/C=C/c2ccccc2)CC1	13.7	33.2	0.9	0.7
c1nc(N2CCOCC2)c2c3c(sc2n1)CCCC3	24.0	64.6*	0.8	0.4
Cc1occc1C(=O)NNC(=O)Cc1ccccc1	25.5	12.1	0.7	0.9

Assay outcomes deposited in PubChem by Sanford-Burnham Center for Chemical Genomics.
